Source: PubChem (several laboratories)
CR mimetic SO: caloric restriction mimetics inhibiting age-related superoxide in yeast. S. cerevisiae aged cells, superoxide DHE fluorescence; hits give low values. 330,000 compounds, 0.18% hits. superoxide response (% of plate mean), % at 10 µM. AID 2690;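 active = superoxide response under a set limit, about three screen SD below normal, cut at about 65% in these data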;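 also: yeast aged for seven days with compound at 30 °C before DHE staining; 100% = average MFI of all compound-treated wells on the plate with controls excluded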
PfM18AAP inh: PfM18AAP enzyme inhibition; recombinant PfM18AAP, H-Glu-NHMec fluorogenic cleavage; inhibition, % at 7.35 µM; 290,000 compounds, 1.2% hits;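 active = inhibition above the campaign mean inhibition over all tested compounds plus 3 SD, cut at about 28% in these data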;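 also: 0% = plate median of test compound wells and 100% = 2 mM ZnCl2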
CendR NRP1 mod: alters CendR peptide binding to human NRP-1. O14786. FAM-RPARPAR peptide binding to NRP-1, fluorescence polarization. inhibition, % at 25 µM. 360,000 compounds, 0.85% hits;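 active = inhibition or corrected inhibition above about 18%, plus a signal ratio from 0.5 to 1.5, limit read from the data, passing the limit was not always enough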
Target sequence (O14786 whole entry, looked up): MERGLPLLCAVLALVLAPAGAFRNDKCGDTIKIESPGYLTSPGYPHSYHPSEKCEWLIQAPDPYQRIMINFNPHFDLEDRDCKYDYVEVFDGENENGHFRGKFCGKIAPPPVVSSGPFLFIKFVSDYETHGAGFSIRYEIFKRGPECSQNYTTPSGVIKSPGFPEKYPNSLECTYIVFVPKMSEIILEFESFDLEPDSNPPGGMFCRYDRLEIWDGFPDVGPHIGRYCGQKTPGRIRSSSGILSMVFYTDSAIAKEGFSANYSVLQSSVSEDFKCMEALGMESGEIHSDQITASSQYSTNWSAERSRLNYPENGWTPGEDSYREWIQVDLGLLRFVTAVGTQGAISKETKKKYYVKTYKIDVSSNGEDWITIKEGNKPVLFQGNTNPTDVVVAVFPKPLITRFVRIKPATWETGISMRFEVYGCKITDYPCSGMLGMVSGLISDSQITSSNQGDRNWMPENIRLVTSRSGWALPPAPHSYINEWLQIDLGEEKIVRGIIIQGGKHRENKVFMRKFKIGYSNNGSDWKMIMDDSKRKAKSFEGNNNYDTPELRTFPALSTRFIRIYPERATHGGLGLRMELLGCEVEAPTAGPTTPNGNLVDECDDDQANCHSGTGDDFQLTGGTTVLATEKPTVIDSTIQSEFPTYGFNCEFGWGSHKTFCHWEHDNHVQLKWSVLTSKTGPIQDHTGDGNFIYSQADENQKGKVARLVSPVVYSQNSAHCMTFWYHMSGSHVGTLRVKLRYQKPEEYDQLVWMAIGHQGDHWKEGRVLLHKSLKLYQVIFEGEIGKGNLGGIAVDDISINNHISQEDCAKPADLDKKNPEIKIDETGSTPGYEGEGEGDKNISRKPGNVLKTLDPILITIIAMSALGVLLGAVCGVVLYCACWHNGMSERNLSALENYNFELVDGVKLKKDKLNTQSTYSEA
A3G deaminase: blocks human APOBEC3G single-stranded DNA deamination. Q9HC16. recombinant A3G, ssDNA deamination FAM/TAMRA fluorescence. inhibition, % at 20 µM. 330,000 compounds, 0.28% hits. AID 493012;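 active = inhibition of at least 40% at 20 µM, with no more than 30% in the related APOBEC3A deaminase screen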;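 also: plate controls were DMSO wells with A3G for no effect and wells lacking A3G enzyme for full effect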
ALR inh: blocks human ALR sulfhydryl oxidase activity. P55789. purified ALR, DTT oxidation, H2O2 HRP-luminol luminescence. inhibition, % (concentration not given with the values). 290,000 compounds, 3.8% hits;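 active = mean replicate inhibition above about 79%, with every replicate also reaching it, limit read from the data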
APOBEC3A inh: inhibitors of human APOBEC3A DNA deaminase; recombinant A3A, FAM/TAMRA ssDNA deamination fluorescence; inhibition, % at 20 µM; 330,000 compounds, 0.41% hits;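 active = at least 40% inhibition at 20 µM here, with at most 30% in a related deaminase screen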;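 also: plate controls were A3A with DMSO for no effect and wells lacking A3A enzyme for full effect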
* = called active by the depositor. The list is not random: actives were taken first. Their share in the collection is about 5.2%.

How did COc1ccc2c(c1OC)C(=O)N1N=C(c3ccc(O)cc3)CC21 (stereo not drawn) do in these assays?
CR mimetic SO: 139; PfM18AAP inh: -4; CendR NRP1 mod: 4; A3G deaminase: 3; ALR inh: 99*; APOBEC3A inh: -3

What do the screens show for `CCOC(=O)c1c(CN2CCN(CCO)CC2)n(-c2ccccc2)c2cc(Br)c(O)cc12`?
CR mimetic SO: 105; PfM18AAP inh: 6; CendR NRP1 mod: -13; A3G deaminase: -3; ALR inh: 68; APOBEC3A inh: -6

Results for O=C(CN1CC[n+]2c(-c3ccccc3)csc21)c1ccc(Br)cc1 ?
CR mimetic SO: 98; PfM18AAP inh: 7; CendR NRP1 mod: 18; A3G deaminase: 4; ALR inh: 98*; APOBEC3A inh: 8

Results for CCN(CC)c1ccc(/C=N/NC(=O)Nc2nonc2N)cc1 ?
CR mimetic SO: 99; PfM18AAP inh: 12; CendR NRP1 mod: -11; A3G deaminase: -5; ALR inh: 99*; APOBEC3A inh: -3

Results for Cc1cc(C)n2c(Nc3ccc4c(c3)OCCO4)c(-c3ccccn3)nc2n1 ?
CendR NRP1 mod: 21*

What do the screens show for `CSc1ncc(C(=O)O)c(C)n1`?
CR mimetic SO: 99; PfM18AAP inh: 2; CendR NRP1 mod: 2; A3G deaminase: -9; ALR inh: -1; APOBEC3A inh: -3

How did Cc1ccccc1-c1nc(CS(=O)(=O)CC(=O)NCCN2CCCC2)c(C)o1 do in these assays?
CR mimetic SO: 104; PfM18AAP inh: -2; CendR NRP1 mod: -4; A3G deaminase: -3; ALR inh: -4; APOBEC3A inh: -4

Results for CC1Sc2ccc(S(=O)(=O)CCC(=O)Nc3ccccn3)cc2NC1=O (stereo not drawn) ?
CR mimetic SO: 112; PfM18AAP inh: 29*; CendR NRP1 mod: 4; A3G deaminase: -2; ALR inh: -1; APOBEC3A inh: -3

Results for O=S(=O)(c1ccccc1)N1CCN(S(=O)(=O)N2CCCCCC2)CC1 ?
CR mimetic SO: 84; PfM18AAP inh: 2; CendR NRP1 mod: 14; A3G deaminase: -14; ALR inh: 4; APOBEC3A inh: -1

What do the screens show for `COc1cccc(CNc2ccccn2)c1O`?
CR mimetic SO: 101; PfM18AAP inh: -8; CendR NRP1 mod: 8; A3G deaminase: -6; ALR inh: 62; APOBEC3A inh: -2

Results for COc1cc(/C=N/Nc2ccc(Cl)c(C(=O)O)c2)ccc1OC(=O)c1ccccc1F ?
CR mimetic SO: 107; PfM18AAP inh: 8; CendR NRP1 mod: -2; A3G deaminase: 2; ALR inh: 99*; APOBEC3A inh: -1

What do the screens show for `COc1ccc(-n2nc3c(c2NC(=O)C(C)C)CSC3)cc1`?
CR mimetic SO: 89; PfM18AAP inh: -11; CendR NRP1 mod: -5; A3G deaminase: -8; ALR inh: -4; APOBEC3A inh: -7

Results for Cc1ccc(N2CC(C(=O)Nc3ccc(S(=O)(=O)Nc4nccc(C)n4)cc3)CC2=O)cc1 (stereo not drawn) ?
CR mimetic SO: 91; PfM18AAP inh: -3; CendR NRP1 mod: 15; A3G deaminase: 1; ALR inh: -5; APOBEC3A inh: 1

What do the screens show for `NS(=O)(=O)c1ccc(NC(=O)CCCCCN2C(=O)c3ccccc3C2=O)cc1`?
CendR NRP1 mod: 11; A3G deaminase: -7; APOBEC3A inh: -3

What do the screens show for `O=C1CC(Nc2ccccc2)C(=O)N1c1ccc(N2CCOCC2)cc1` (stereo not drawn)?
CR mimetic SO: 113; PfM18AAP inh: 2; CendR NRP1 mod: -8; A3G deaminase: -3; ALR inh: -9; APOBEC3A inh: -2

What do the screens show for `CCOc1ccc(OCCC(=O)Nc2ccccc2C(=O)NC2CC2)cc1`?
CendR NRP1 mod: 5

How did Cn1c(-c2sc(=S)n(-c3ccccc3)c2N)nc2ccccc21 do in these assays?
CR mimetic SO: 108; PfM18AAP inh: 0; CendR NRP1 mod: -15; A3G deaminase: -9; ALR inh: -5; APOBEC3A inh: -8

How did COc1ccc(NC(=O)O/N=C/c2ccc(Br)cc2)cc1 do in these assays?
CR mimetic SO: 119; PfM18AAP inh: -8; CendR NRP1 mod: 5; A3G deaminase: -5; ALR inh: -6; APOBEC3A inh: -4

How did Cc1cccc(N(CC(=O)NCc2ccc(F)cc2)C(=O)c2csnn2)c1C do in these assays?
CR mimetic SO: 131; PfM18AAP inh: 2; CendR NRP1 mod: 20*; A3G deaminase: -5; ALR inh: 0; APOBEC3A inh: -3

Results for CCOC(=O)C1CCN(C(=O)c2cccc(NC3=NC4CS(=O)(=O)CC4S3)c2)CC1 (stereo not drawn) ?
CR mimetic SO: 102; PfM18AAP inh: -6; CendR NRP1 mod: 0; A3G deaminase: -5; ALR inh: -14; APOBEC3A inh: -2

Results for Cc1ccc(NC(=O)CSCC(=O)Nc2cc(Cl)ccc2N2CCN(C)CC2)cc1 ?
CR mimetic SO: 106; CendR NRP1 mod: 0; A3G deaminase: -5; ALR inh: -2; APOBEC3A inh: 7

What do the screens show for `CCCn1cnc2cc(NCc3ccccc3O)ccc21`?
CR mimetic SO: 98; PfM18AAP inh: -1; CendR NRP1 mod: 8; A3G deaminase: -13; ALR inh: 99*; APOBEC3A inh: -3

What do the screens show for `NS(=O)(=O)c1ccc(Sc2nc3ccccc3s2)c([N+](=O)[O-])c1`?
CR mimetic SO: 110; PfM18AAP inh: 6; CendR NRP1 mod: -3; A3G deaminase: -6; ALR inh: 98*; APOBEC3A inh: -3

Results for CCCN1CCCc2cc(CN)ccc21 ?
CR mimetic SO: 121; PfM18AAP inh: 14; CendR NRP1 mod: 25*; A3G deaminase: -8; ALR inh: 100*; APOBEC3A inh: -9

Results for COc1ccc(/C=N/NC(=O)c2ccoc2C)cc1OC ?
CR mimetic SO: 115; PfM18AAP inh: -2; CendR NRP1 mod: -6; A3G deaminase: -14; APOBEC3A inh: 2

What do the screens show for `CCN(CCC#N)c1ccc(/C=N/Nc2nc(C)cc(=O)[nH]2)c(C)c1`?
CR mimetic SO: 86; PfM18AAP inh: 4; CendR NRP1 mod: -4; A3G deaminase: 0; ALR inh: 99*; APOBEC3A inh: -4

What do the screens show for `COc1cccc(-c2nc(CS(=O)(=O)CC(=O)NCCCN3CCc4ccccc4C3)c(C)o2)c1`?
CR mimetic SO: 103; PfM18AAP inh: 0; CendR NRP1 mod: 1; A3G deaminase: -3; ALR inh: 99*; APOBEC3A inh: -2

How did O=C(NCc1ccc(Cl)cc1)C1C2C=CC3(CN(Cc4cccnc4)C(=O)C13)O2 (stereo not drawn) do in these assays?
CR mimetic SO: 110; PfM18AAP inh: -15; CendR NRP1 mod: -7; A3G deaminase: -2; ALR inh: 0; APOBEC3A inh: -2

Results for O=C(Cc1sc(-c2ccccc2)nc1-c1ccccc1)Nc1ccccc1 ?
CR mimetic SO: 102; PfM18AAP inh: -18; CendR NRP1 mod: 0; A3G deaminase: -5; ALR inh: 0; APOBEC3A inh: -11
